In PubChem BioAssay (NCI) one finds growth inhibition data, which are given here for 17 compounds.

This is part of a sample that, as a whole, favours compounds with a hit. Of some 79,000 tested, about 15% had one in any assay. Calls of active or inactive are those of the source. No stated cut-off is given here; in the data, active means growth inhibition above about 70%; inactive means the rest.

The assay is described as follows: NCI Yeast Anticancer Drug Screen. Data for the rad14 strain (AID 159).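 Further: 0% = growth of vehicle-treated control cultures.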 The conditions noted are these: S. cerevisiae rad14 strain growth inhibition; at 1.2 µM; active compounds read high. A digest of the protocol:
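DNA repair-defective yeast, compound-exposed; % growth inhibition derived by comparison with vehicle-treated controls.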
Turning to `CS(=O)(=O)SCc1ccc([N+](=O)[O-])cc1`, the growth inhibition is 5% (inactive).
Take `Cc1csc(=S)n1OC(=O)NC1CCCCC1`: the growth inhibition is -8% (inactive).
As to `CCOc1ccc(NC(=O)C2=C(C)NC(C)=C(C(=O)Nc3ccc(OCC)cc3)C2c2cccc([N+](=O)[O-])c2)cc1`, the growth inhibition is -2% (inactive).
Take `CC(C)(C)N=C(NO)c1ccccc1`: the growth inhibition is -3% (inactive).
Consider `CCCCC/C(=C(\C#N)C(=O)OCC)c1ccccc1`, for which the growth inhibition was -1% (inactive).
Regarding `O=C(NCCCl)Sc1ccc(Cl)cc1`, the growth inhibition was -1% (inactive).
Next, `O=C1Nc2ccc(Br)cc2C1=Nc1ccc2c(c1)OCO2`: -38% (inactive).
For `CCC(C)OC(=O)Nc1ccc(C)c(NC(=O)OC(C)CC)c1` (configuration not stated), the growth inhibition was 0% (inactive).
For the compound `O=C(O)c1cc2ccc(Cl)cc2c(O)c1C1=CCCCC1`, the growth inhibition was -6% (inactive).
Take `CN(C)Cc1cc(N=Nc2ccc(Cl)cc2)ccc1OC(=O)c1ccccc1`: the growth inhibition is -1% (inactive).
As to `CN1CCN(C(=O)/C=C/C(=O)c2ccccc2)CC1`, the growth inhibition was 9% (inactive).
As to `CCCC/C=C/C(C)(C(=O)OCC)C(=O)OCC`, the growth inhibition is -5% (inactive).
The same measure for `Cc1nc(-c2cc3cc([N+](=O)[O-])ccc3oc2=O)cs1`: -1% (inactive).
As to `Cc1nc2ccccc2nc1NNc1ccccc1`, the growth inhibition was -3% (inactive).
For `CN(C)[C@@H]1C(=O)C(C(N)=O)=C(O)[C@@]2(O)C(=O)C3=C(O)c4c(O)cccc4C[C@H]3C[C@@H]12`, the growth inhibition is 0% (inactive).
In the case of `COc1ccc(NC(=O)CC2SC(=Nc3ccccc3C)NC2=O)c([N+](=O)[O-])c1` (configuration not stated), the growth inhibition was -2% (inactive).
Turning to `COc1cc(O)c2c(c1O)C(=O)c1cc(C)ncc1C2=O`, the growth inhibition was 31% (inactive).
